Hits are enriched below; roughly 2.4% of the tested compounds scored in any of these assays.
Pol eta inh-1: DNA polymerase eta (human) inhibition. recombinant Pol eta, fluorescent DNA replication assay. Potency, µM (top dose mostly 114 µM), for inactives: top-dose activity change, negative = inhibition, most hits filed as inhibitors. hit rate 1.2% among 390,000. AID 588591; further: on the % scale 0 is the no-effect control and ±100 the full control effect
Target sequence (Q9Y253 whole entry, looked up): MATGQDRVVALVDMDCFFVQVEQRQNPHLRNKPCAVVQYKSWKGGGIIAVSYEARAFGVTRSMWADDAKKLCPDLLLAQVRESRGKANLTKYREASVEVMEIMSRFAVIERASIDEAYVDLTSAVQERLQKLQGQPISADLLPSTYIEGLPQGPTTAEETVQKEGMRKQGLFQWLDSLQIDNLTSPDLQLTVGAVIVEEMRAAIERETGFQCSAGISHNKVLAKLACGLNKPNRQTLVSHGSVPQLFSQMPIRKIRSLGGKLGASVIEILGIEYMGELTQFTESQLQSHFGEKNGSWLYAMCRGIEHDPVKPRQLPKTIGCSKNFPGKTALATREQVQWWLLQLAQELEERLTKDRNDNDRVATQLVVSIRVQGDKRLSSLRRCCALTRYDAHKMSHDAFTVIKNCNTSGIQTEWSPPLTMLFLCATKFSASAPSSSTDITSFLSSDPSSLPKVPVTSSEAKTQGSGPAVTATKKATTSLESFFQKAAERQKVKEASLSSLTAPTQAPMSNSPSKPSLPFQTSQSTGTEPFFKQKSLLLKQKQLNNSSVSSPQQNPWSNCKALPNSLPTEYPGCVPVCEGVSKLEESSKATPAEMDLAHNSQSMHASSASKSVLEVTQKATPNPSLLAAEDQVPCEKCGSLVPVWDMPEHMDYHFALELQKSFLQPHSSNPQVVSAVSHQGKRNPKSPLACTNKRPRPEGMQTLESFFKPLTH
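Pol eta at 10 nM preincubated with compounds 15 min at room temperature; reaction started with fluorescent substrate (50 nM final) and read kinetically at 0 and 10 min.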
Pol iota inh: inhibitors of human DNA polymerase iota; Q9UNA4; Potency, µM (series often up to 115 µM), inactives show at the highest dose activity, negative = inhibition, actives largely listed as inhibitors; AID 588590; Pol iota fluorescent replication assay, 10 min; hit rate 1% among 390,000
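Pol iota at 10 nM preincubated 15 min with compounds at room temperature; reaction started with fluorescent substrate, 50 nM final. Fluorescence read kinetically at 0 and 10 min; buffer-only wells as negative control.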
FEN1 inh-1: blocks human flap endonuclease 1; hit rate 0.35% among 390,000; Recombinant FEN1 flap cleavage, fluorescence, 15 min; Potency, µM (top dose mostly 114 µM), inactives show at the top dose activity change, negative = inhibition, actives largely listed as inhibitors; AID 588795; further: on the % scale 0 is the no-effect control and ±100 the full control effect; nearly all actives have a fitted effect of over 65% in size
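Recombinant FEN1 (10 nM) was preincubated with pin-transferred compounds for 15 min at room temperature, then flap DNA substrate (50 nM final) was added. Plates were read at 0 and 15 min, and normalized concentration–response data were fitted to a four-parameter Hill equation.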
Pol beta inh: DNA polymerase beta (human) inhibition | P06746 | Pol beta primer extension/strand displacement, fluorescence kinetic | Potency, µM (titrated, usually from 114 µM), for inactives: at the top dose activity change, negative = inhibition, most hits filed as inhibitors | hit rate 1.3% among 340,000 | AID 485314; further: on the % scale 0 is the no-effect control and ±100 the full control effect
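10 nM enzyme + cpd, 15 min RT; start with substrate 50 nM final; read 0 min and after 10 min RT. Corrected, normalized data; 4-parameter Hill curve fit.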
Pol kappa inh-1: DNA polymerase kappa (human) inhibition; AID 588579; Potency, µM (doses to about 107 µM), without a hit: top-dose activity, negative = inhibition, usual class: inhibitors; Q9UBT6; purified Pol kappa, fluorescent DNA synthesis assay, 10 min; hit rate 0.53% among 400,000; further: on the % scale 0 is the no-effect control and ±100 the full control effect
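Readout: fluorescence, taken kinetically at 0 and 10 min. Conditions: 10 nM Pol kappa, 15 min RT compound preincubation, 50 nM substrate final. Controls: enzyme-free buffer wells.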
WRN helicase inh-1: WRN helicase (human) inhibition; Q14191; WRN helicase unwinding, fluorescent forked duplex, kinetic; Potency, µM (titrated, usually from 114 µM), for inactives: at the highest dose activity change, negative = inhibition, hits mostly inhibitors; hit rate 0.46% among 360,000; further: on the % scale 0 is the no-effect control and ±100 the full control effect; nearly all actives have a fitted effect of over 55% in size
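WRN at 20 nM final preincubated with compound 15 min at room temperature; reaction started with 100 nM fluorophore/quencher forked duplex oligonucleotide and 2 mM ATP final. Unwinding followed kinetically by red fluorescence (ex 525, em 598 nm).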
PGK validate: validation of Trypanosoma brucei phosphoglycerate kinase inhibitors; hit rate 79% among 500; shares compounds with Pol kappa inh-1; Potency, µM (top dose mostly 57.5 µM), inactives show at the highest dose activity change, negative = inhibition, usual class: inhibitors; AID 686980; TbPGK coupled GAPDH assay, Kinase-Glo luminescence; further: on the % scale 0 is the no-effect control and ±100 the full control effect; nearly all actives have a fitted effect of over 65% in size
Pol iota confirm: Human Pol iota inhibitor confirmatory assay. shares compounds with Pol kappa inh-1. Pol iota primer extension, TAMRA/BHQ fluorescence. Potency, µM, actives largely listed as inhibitors. hit rate 77% among 1,500
Pol kappa inh-2: Pol kappa (human) inhibition, cherry-pick confirmation | shares compounds with Pol eta inh-1 | purified Pol-kappa, fluorescent strand-displacement substrate | Potency, µM, actives largely listed as inhibitors | hit rate 76% among 920 | AID 720501
Pol eta inh-2: Pol eta (human) inhibition, cherry-pick confirmation; Potency, µM, hits mostly inhibitors; AID 720502; hit rate 64% among 2,600; shares compounds with Pol eta inh-1; Pol eta primer extension, TAMRA/BHQ fluorescence, 10 min
FEN1 inh-2: confirmation of human FEN1 inhibitors; shares compounds with FEN1 inh-1; hit rate 79% among 880; Potency, µM, most hits filed as inhibitors; FEN1 flap cleavage, TAMRA/BHQ2 fluorogenic DNA substrate; further: nearly all actives have a fitted effect of over 60% in size
WRN helicase inh-2: confirmation of human WRN helicase inhibitors | WRN helicase DNA unwinding, fluorescence kinetic | AID 720497 | hit rate 63% among 610 | Potency, µM (doses to about 57.1 µM), inactives show at the highest dose activity, negative = inhibition, usual class: inhibitors | shares compounds with WRN helicase inh-1; further: nearly all actives have a fitted effect of over 65% in size
TO DNA binding: DNA binding via thiazole orange displacement. shares compounds with WRN helicase inh-1. thiazole orange DNA binding displacement, fluorescence. Potency, µM (top dose mostly 57.1 µM), for inactives: at the top dose activity change, negative = inhibition, most hits filed as inhibitors. hit rate 10% among 610;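 further: drop in dye fluorescence marks compound binding to DNA; on the % scale 0 is the no-effect control and ±100 the full control effect; nearly all actives have a fitted effect of over 60% in size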
BLM counter: blocks human BLM helicase in WRN counterscreen; Recombinant BLM helicase DNA unwinding, red fluorescence; Potency, µM (doses to about 57.1 µM), for the others: at the top dose activity change, negative = inhibition, most hits filed as inhibitors; shares compounds with WRN helicase inh-1; hit rate 60% among 610; AID 720503; further: nearly all actives have a fitted effect of over 60% in size
Numbers without * were called inactive; u = inconclusive; x = no result given; [ ] = dose if it differs, or a comment. The call rests on the fitted dose curve; in most records, active means well fitted curve in the direction sought with a large enough effect; inconclusive means small, poorly fitted or top-dose-only effect, or another doubt; inactive means no such curve, though single readings can be large; an effect the other way counts as inactive or inconclusive. Potency means the concentration at half of the fitted maximal effect.

SMILES	Pol eta inh-1	Pol iota inh	FEN1 inh-1	Pol beta inh	Pol kappa inh-1	WRN helicase inh-1	Pol iota confirm	Pol eta inh-2	FEN1 inh-2	others
COCCNC(=O)C1(C)Cc2c(-c3cccc(C(N)=O)c3)ccnc2O1 (centres undefined)	x	x	x	x	x	7%	x	x	x
COc1cccc2c1C(=O)c1c(O)c3c(c(O)c1C2=O)CC(O)(C(C)=O)CC3OC1CC(O)C(O)C(C)O1 (centres undefined)	25µM*	45µM*	28µM*	x	u	3µM*	24*	34*	85*	Pol kappa inh-2=75*;WRN helicase inh-2=22µM*;TO DNA binding=297%;BLM counter=22µM*
CCOc1cc(/C=N/NC(=O)c2nnn(-c3nonc3N)c2C)ccc1OCc1ccc(C)cc1	10µM*	x	x	x	x	-12%[11.6 µM]	24*	x	x
O=C(c1cccc2ccccc12)C1CCCN(C(=O)CCc2cnccn2)C1 (centres undefined)	-8%	18%	-3%	0%	-1%	9%	x	x	x
COc1ccc(C(=O)Nc2ccc(-c3nc4ncccc4o3)cc2)cc1	5%	-1%	3%	20%	2%	x	x	x	x
O=C(O)c1ccc2c(c1)C(=O)/C(=C\c1ccco1)C2=O	3.5µM*	6.3µM*	u	2.2µM*	8.9µM*	25µM*	30*	8.5*	27*	Pol kappa inh-2=2.7*;WRN helicase inh-2=u;TO DNA binding=22µM*;BLM counter=-10%
CC(C)(C)NS(=O)(=O)c1ccc(NC(=O)C2CCCCC2)cc1	-5%	18%	2%	1%	1%	-7%	x	x	x
CSc1ccc(/C=N/Nc2cccc(C(=O)O)c2)cc1	1.1µM*	2.2µM*	22µM*	2µM*	7.9µM*	11µM*	2.7*	2.1*	43*	WRN helicase inh-2=4.8µM*;TO DNA binding=u;BLM counter=3µM*
CCc1ccc2nc3nc(C)cc(C)c3c(N)c2c1	2%	u	u	u	-10%	22%[57.1 µM]	x	x	u
Cc1ccc(NC(=O)c2cccc(NC(=O)/C=C/c3ccco3)c2)cc1C	u	u	-6%	u	-18%	-8%[11.6 µM]	x	x	x
O=C(N/N=C/c1cc(Br)c(O)c(Br)c1)c1cc2c(ccc3ccccc32)o1	18µM*	u	56µM*	u	20µM*	35µM*	x	85*	43*

Screens from PubChem BioAssay.
